Sampled rows, rich in hits. Any-hit rate of the full collection: about 27%.
CYP2C9 act = human CYP2C9 activators, primary screen, biochemical, luminescence; Cytochrome P450 2C9 (Homo sapiens), P11712; recombinant CYP2C9, luciferin-H conversion; hits give high values; factor 1 = untreated enzyme, 0 = blocked; activation factor at 5 µM; 96,000 compounds, 1.4% hits;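 active means activation factor of 2 or more for CYP2C9 at a 5 µM dose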
CYP2C19 inhib = blockers of cytochrome P450 2C19 activity – biochemical, luminescence, ADME assay, primary screen; AID 778, 2007; 96,000 compounds, 21% hits; P33261; CYP2C19 Supersomes, luciferin-H EGE luminescence, 30 min; inhibition, % at 5 µM;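 active means CYP2C19 inhibition above a set limit at 5 µM in the primary screen, cut at about 50% in these data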
Target sequence (P33261 whole entry, looked up): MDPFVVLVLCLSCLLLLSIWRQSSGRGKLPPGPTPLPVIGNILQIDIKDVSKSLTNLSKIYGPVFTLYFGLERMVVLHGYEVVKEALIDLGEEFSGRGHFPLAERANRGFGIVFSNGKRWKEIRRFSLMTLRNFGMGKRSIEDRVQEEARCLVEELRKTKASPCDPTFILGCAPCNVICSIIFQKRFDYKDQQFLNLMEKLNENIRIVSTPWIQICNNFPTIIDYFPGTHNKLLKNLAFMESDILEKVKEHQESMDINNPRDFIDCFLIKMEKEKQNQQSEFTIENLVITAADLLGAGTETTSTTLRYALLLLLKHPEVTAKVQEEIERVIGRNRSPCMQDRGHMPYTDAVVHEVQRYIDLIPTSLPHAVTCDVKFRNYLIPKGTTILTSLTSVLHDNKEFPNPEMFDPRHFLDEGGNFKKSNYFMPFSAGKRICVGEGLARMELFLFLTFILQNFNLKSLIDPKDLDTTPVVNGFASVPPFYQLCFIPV
sEH act = soluble epoxide hydrolase activators, primary screen, biochemical, human sEH; Bifunctional epoxide hydrolase 2 (Homo sapiens), P34913; purified human sEH enzymatic activity, activator screen; activation, % at 2 µM; 91,000 compounds, 0.04% hits; AID 717, 2007; in the data active means activation above about 37%
CYP2C9 inhib = blockers of cytochrome P450 2C9 activity – biochemical, luminescence, ADME assay, primary screen. P11712. CYP2C9 Supersomes, luciferin-H conversion. inhibition, % at 5 µM. 96,000 compounds, 20% hits;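 active means blocking of liver enzyme CYP2C9 beyond about 50% at 5 µM, limit read from the data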
sEH inhibitor = soluble epoxide hydrolase inhibitors, primary screen, biochemical, human sEH. recombinant human sEH enzymatic activity assay. inhibition, % at 2 µM. Bifunctional epoxide hydrolase 2 (Homo sapiens), P34913. 91,000 compounds, 0.34% hits; in the data active means inhibition above about 80%
CYP2C19 activ = human CYP2C19 activators, primary screen, biochemical, luminescence; Cytochrome P450 2C19 (Homo sapiens), P33261; AID 1025, 2008; activation factor at 5 µM; recombinant CYP2C19, luciferin-H EGE luminescence; hits give high values; 0 = fully inhibited enzyme, 1 = untreated enzyme; 96,000 tested, under 10 active;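 active means activation factor of at least 2 at 5 µM in the primary screen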
A number is an active result; i = inactive; nt = no result shown.

SMILES	CYP2C9 act	CYP2C19 inhib	sEH act	CYP2C9 inhib	sEH inhibitor	CYP2C19 activ
CCc1nnc(NS(=O)(=O)c2ccc(NS(=O)(=O)c3ccc(NC(C)=O)cc3)cc2)s1	i	i	i	77	i	i
O=C(Nc1ccc2c3c(cccc13)CC2)c1ccc(Br)o1	i	i	i	i	i	i
Cc1occc1-c1nnc(SCC(=O)NCc2cccs2)n1CC1CCCO1 (stereo not drawn)	i	i	i	i	i	i
CCOC(=O)C1=C(NC(=O)c2ccc(Br)o2)Nc2ccccc2N=C1	i	i	i	60	i	i
CCCC1(C(=O)OCC)NC(c2cc(OC)c(OC)c(OC)c2)C2C(=O)N(CC)C(=O)C21 (stereo not drawn)	i	i	i	i	i	i
CCOc1ccc(OCC)c(NC(=O)c2[nH]c(C)c(C(C)=O)c2C)c1	i	i	i	i	i	i
Cn1c(SCc2nc3ccccc3s2)nnc1-c1cccs1	i	92	nt	i	nt	i
Cc1ccc(-c2nn3c(C)nnc3s2)cc1NCc1c(F)cccc1Cl	i	68	i	74	i	i
S=C(Nc1ccc(Cl)cc1Cl)Nc1ccccc1Oc1ccccc1	i	i	i	i	i	i
O=C(O)C1CCCCC1C(=O)NCCc1ccncc1 (stereo not drawn)	i	i	i	67	i	i
CC1=C(C(=O)Nc2ccccc2)C(c2ccc(C)o2)n2c(s/c(=C/c3ccccc3)c2=O)=N1 (stereo not drawn)	i	72	i	87	i	i
COc1nc(NC(C)(C)C)nc(Oc2ccc(=O)n(-c3ccccc3)n2)n1	i	i	i	55.5	i	i
Cc1ccc(C2CC(=O)c3cnc(N4CCN(c5ccccc5)CC4)nc3C2)cc1 (stereo not drawn)	i	i	i	54.5	i	i
Cc1ccc(O)c(-c2cc(C(=O)NCc3ccncc3)[nH]n2)c1	i	74.7	i	96.2	i	i
CCC(=O)Nc1cc(C(=O)OCC(=O)c2ccc(Cl)cc2Cl)ccc1C	i	i	i	i	i	i
O=C(COc1ccc(Cl)cc1Cl)N(Cc1ccco1)C1CCS(=O)(=O)C1 (stereo not drawn)	i	i	i	i	i	i
CCOc1cc(S(=O)(=O)N2CC=C(c3ccc(F)cc3)CC2)c(OCC)cc1-n1cnnn1	i	i	i	93	i	i
Cc1cc(Cl)c(S(=O)(=O)Nc2ccc3c(c2)OCO3)cc1OCC(N)=O	i	90	i	62	i	i
CCOC(=O)c1c(NC(=O)c2c(-c3ccccc3)noc2C)sc(C)c1-c1ccccc1	i	i	i	i	i	i
CCOc1ccc2nc(SC(C)C(N)=O)[nH]c2c1 (stereo not drawn)	i	i	i	i	i	i
CCOc1ccc(NC(=O)C2CCN(C(=O)NCc3ccccc3)CC2)cc1	i	i	i	i	i	i
Cc1cc2nnc(SCCCCN3C(=O)c4ccccc4C3=O)n2c2ccccc12	2.9	i	i	i	i	i
Cc1ccn2c(C(=O)CSc3ccc(Cl)cc3Cl)c(C)nc2c1	i	i	i	i	i	i
O=C(C1CC(=O)N(c2ccccc2)C1)N1CCN(C2=NS(=O)(=O)c3ccccc32)CC1 (stereo not drawn)	i	i	i	i	i	i
CCCC(=O)Nc1ccc(C(=O)Nc2cc(C(F)(F)F)ccc2Cl)cc1	i	i	i	i	i	i
SMILES	CYP2C9 act	CYP2C19 inhib	sEH act	CYP2C9 inhib	sEH inhibitor	CYP2C19 activ
CCN(CC)C(=O)CSc1nnc(CCCCCNC(=O)OC(C)(C)C)o1	i	i	i	i	i	i
CCCC(=O)NC(c1ccco1)c1c(O)ccc2ccccc12 (stereo not drawn)	i	97	i	90	i	i
Cn1c(=O)c(C(=O)CN2CCCc3ccccc32)c(N)n(Cc2ccccc2)c1=O	i	87	nt	93	nt	i
CCN1C(=O)C(C(=O)Nc2ccc(OC)cc2)C2CC1(C)Oc1ccccc12 (stereo not drawn)	i	i	i	53.5	i	i
N#Cc1c2c(c(=S)n(-c3ccccc3)c1N)CCCC2	i	i	i	57	i	i
CCOc1cc(CNC(C)(C)CO)cc(Br)c1OCc1ccc(Cl)cc1Cl	i	i	i	i	i	i
Cc1cc2n(n1)C(c1sccc1C)Nc1ccccc1-2 (stereo not drawn)	i	66	i	56	i	i
Cc1cc(C)c(C)c(OCCCn2ccnc2)c1	i	100	i	95	i	i
COc1ccccc1NC(=O)CN1CCN(CC(=O)Nc2ccc(F)cc2)CC1	i	88	nt	i	nt	i
CCOC(=O)c1sc2nc(CSc3nc4ccccc4n3CC)[nH]c(=O)c2c1C	i	i	i	68.2	i	i
COC(=O)c1n[nH]c2ccccc12	i	i	nt	i	nt	i
CCOC(=O)c1[nH]c(=O)[nH]c1COC(=O)c1cc2ccccc2o1	i	i	i	57	i	i
O=C(c1ccc(Br)o1)N(Cc1ccccc1)c1ccccn1	i	72	i	i	i	i
O=C(c1cnn2c1NC(c1ccco1)CC2C(F)(F)F)N1CCN(c2cccc(Cl)c2)CC1 (stereo not drawn)	i	80.7	i	75.4	i	i
O=C(CCC1N=C2c3ccccc3N=C(SCc3ccccc3Cl)N2C1=O)NCc1ccco1 (stereo not drawn)	i	i	i	60	i	i
CCOC(=O)c1cc2c(s1)-c1ccccc1CC2	i	i	i	i	i	i
O=C(O)c1nn(-c2ccccc2)nc1-c1nn(-c2ccccc2)nc1C(=O)O	i	i	i	i	i	i
CN=C(c1ccco1)n1c(=S)nc(-c2ccco2)n(C)c1=S	i	78.6	nt	65.8	nt	i
CN(C1CCCCC1)S(=O)(=O)c1ccc(S(=O)(=O)N2CCN(CCC#N)CC2)cc1	i	i	i	i	i	i
CCC(c1nnnn1Cc1ccco1)N(Cc1ccccc1OC)Cc1cc2cc(C)ccc2[nH]c1=O (stereo not drawn)	i	i	i	51	i	i
O=C(c1ccccc1Cl)N(C(=O)c1ccccc1Cl)c1nccc(-c2cccs2)n1	i	i	i	77	i	i
CC(=O)Nc1nc2n(n1)C(c1ccccc1)C=C(c1ccccc1)N2 (stereo not drawn)	i	i	nt	i	nt	i
CCCC(C(=O)Nc1nccs1)c1ccccc1 (stereo not drawn)	i	54	i	i	i	i
O=C(O)C1CCCN(S(=O)(=O)c2ccc(Cl)s2)C1 (stereo not drawn)	i	i	i	i	i	i
CCOC(=O)CCn1c2nc(C)cc(C)c2c(=O)n1-c1ccccc1	i	56	i	i	i	i
Cc1occc1-c1n[nH]c(=S)n1CC(C)C	nt	nt	i	nt	i	nt
CCCN(CCC)CCNC(=O)C1c2ccccc2C(=O)N(CCOC)C1c1ccc(F)cc1 (stereo not drawn)	i	i	i	i	i	i
